# Assay outcomes: PubChem, National Center for Advancing Translational Sciences (NCATS)
# ClpP mod: qHTS Assay for Activators of ClpP | ATP-dependent Clp protease proteolytic subunit (Bacillus subtilis (strain 168)), P80244 | purified B. subtilis ClpP, FRET peptide cleavage, 20 min | Potency, µM (titrated, usually from 57.5 µM), for the others: at the highest dose activity change, negative = active | 340,000 tested, 1.9% active | AID 651965, 2013; active means well fitted falling curve with a large enough effect; inconclusive means small, poorly fitted or top-dose-only effect; inactive means no such curve, though single readings can be large or run the other way; further: the source files actives as falling curves though it sought activators and does not explain the sign; nearly all actives have a fitted effect of over 65% in size
# Target sequence (P80244 whole entry, looked up): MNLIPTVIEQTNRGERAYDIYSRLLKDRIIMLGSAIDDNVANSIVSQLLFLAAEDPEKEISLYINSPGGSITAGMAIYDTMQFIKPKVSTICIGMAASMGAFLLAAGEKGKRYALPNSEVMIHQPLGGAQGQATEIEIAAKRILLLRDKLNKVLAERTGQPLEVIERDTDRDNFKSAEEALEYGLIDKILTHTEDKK
#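 ClpP 10 microg/mL final, pH 8 Tris/KCl buffer with BSA, glycerol, Tween-20; compound pinned in; FRET-FV substrate; RT 20 min; Ex320/Em430; ΔFRET vs ADEP 5.8 microM, DMSO, no enzyme.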
# PINK1 modulator: A Quantitative High throughput Screen to Identify Chemical Modulators of PINK1 Expression; Potency, µM (titrated, usually from 76.6 µM), for the others: at the highest dose activation (PINK1 increase), hits mostly activators; PINK1 immunofluorescence, high-content cytometry, 24 h; 410,000 tested, 0.2% active; active means well fitted activation curve with a large enough effect; inconclusive means small, poorly fitted or top-dose-only effect; cell line not stated here; further: % of control where 0% means no effect; nearly all actives have a fitted effect of over 65% in size
#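 Compound titrations (5 concentrations, 24 h) on a stable cell line; DMSO and CCCP controls. Endpoint: fixed-cell PINK1 immunofluorescence with mitochondrial, cell and nuclear markers, scanned by microplate cytometer.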
# Epigenetic reg: Quantitative High-Throughput Screen for Regulators of Epigenetic Control | murine LDR cells, GFP reporter derepression, 30 h | Potency, µM (doses to about 53.9 µM), without a hit: at the highest dose GFP activation, hits mostly activators | 280,000 tested, 0.2% active | AID 1865, 2009; further: % of control where 0% means no effect; nearly all actives have a fitted effect of over 60% in size
#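 Murine LDR cells bearing a silenced CMV-driven GFP reporter were exposed to compound for 30 h at 37 C. After PBS washes, GFP-positive cells (20-120 um objects) counted by laser-scanning microplate cytometry.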
# RORgamma inh: qHTS for inhibitors of ROR gamma transcriptional activity. Nuclear receptor ROR-gamma (Mus musculus), P51450. Drosophila S2 Gal4-RORgamma UAS-luciferase reporter, 20 h. Potency, µM (series often up to 53.6 µM), for the others: at the highest dose activity change, negative = inhibition, actives largely listed as inhibitors. 310,000 tested, 5.4% active; further: on the % scale 0 is the no-effect control and ±100 the full control effect; nearly all actives have a fitted effect of over 60% in size
# Target sequence (P51450 whole entry, looked up, the tested form may be a part): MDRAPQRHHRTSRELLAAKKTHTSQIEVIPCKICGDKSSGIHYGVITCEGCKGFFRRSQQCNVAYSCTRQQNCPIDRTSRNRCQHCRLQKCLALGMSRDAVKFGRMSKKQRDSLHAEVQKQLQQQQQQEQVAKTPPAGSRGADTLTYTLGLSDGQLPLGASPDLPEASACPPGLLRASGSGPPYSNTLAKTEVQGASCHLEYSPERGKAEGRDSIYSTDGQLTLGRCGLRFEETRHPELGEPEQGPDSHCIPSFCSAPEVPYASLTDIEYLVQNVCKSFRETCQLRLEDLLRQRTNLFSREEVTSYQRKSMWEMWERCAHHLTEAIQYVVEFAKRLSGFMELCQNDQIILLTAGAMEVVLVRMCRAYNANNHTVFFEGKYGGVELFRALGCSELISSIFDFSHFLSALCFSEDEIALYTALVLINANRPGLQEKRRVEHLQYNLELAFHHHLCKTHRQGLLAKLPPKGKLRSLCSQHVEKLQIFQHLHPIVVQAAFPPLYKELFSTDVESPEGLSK
#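 ROR gamma transcriptional activity was tracked as Gal4-UAS luciferase output in stably transfected Drosophila Schneider cells, with compound added 1 hr before 700 uM copper sulfate induction and a 20 hr ambient-temperature incubation.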
# Gal4-VP16 FLuc: VP16 counterscreen qHTS for inhibitors of ROR gamma transcriptional activity. Drosophila S2 Gal4-VP16 UAS-luciferase, luminescence, 20 h. AID 2546, 2010. Potency, µM (doses to about 53.6 µM), for inactives: at the highest dose activity, negative = inhibition, usual class: inhibitors. 310,000 tested, 3.5% active;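 further: Gal4-VP16 expression switched on by copper sulfate through the metallothionein promoter; on the % scale 0 is the no-effect control and ±100 the full control effect; nearly all actives have a fitted effect of over 50% in size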
# Sfp inh: qHTS Assay for Inhibitors of Bacillus subtilis Sfp phosphopantetheinyl transferase (PPTase). 4'-phosphopantetheinyl transferase ffp (Bacillus subtilis), Q9F4F7. Biochemical Sfp PPTase activity, qHTS. Potency, µM, for the others: largest response in the series, negative = inhibition, hits mostly inhibitors. 310,000 tested, 3.5% active;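 further: the enzyme is Sfp with the accession as filed and its product quenches rhodamine fluorescence; 0% = enzyme reaction without inhibitor and -100% = no enzyme wells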
#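 Buffer: 50 mM Hepes-Na pH 7.6, 10 mM MgCl2, 0.01% Nonidet P-40, 0.01% BSA. Enzyme 15 nM, pre-exposed to compound 15 min; substrates then added and fluorescence change tracked over 30 min.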
# An asterisk follows results filed as active; u = inconclusive; x = no result shown; [ ] = another dose, or the depositor's remark. An excerpt weighted towards active compounds, which were near 8.1% of everything screened. Unless noted, the call rests on the fitted dose curve; in most records, active means well fitted curve in the direction sought with a large enough effect; inconclusive means small, poorly fitted or top-dose-only effect, or another doubt; inactive means no such curve, though single readings can be large; an effect the other way counts as inactive or inconclusive. Potency means the concentration at half of the fitted maximal effect.
SMILES,ClpP mod,PINK1 modulator,Epigenetic reg,RORgamma inh,Gal4-VP16 FLuc,Sfp inh
C/C(=N\N1C(=O)c2ccccc2NC1c1ccco1)c1ccccc1O (centres undefined),-2%,-2%,1%,0.35µM*,2.2µM*,18%
O=C(Nc1cc(F)ccc1F)N1CCC(CN2CCOCC2)CC1,1%,1%,-1%,x,x,x
C=CCn1c(-c2ccc(Cl)cc2)c[nH]c1=S,-10%,-2%,0%,2µM*,2.8µM*,3%
Cc1cccc(C(=O)NCc2cn3cccc(C)c3n2)c1,-6%,0%,-4%,x,x,x
Cn1c(/C=C/c2ccc(Cl)cc2Cl)c([N+](=O)[O-])c(=O)n(C)c1=O,0%,2%,x,11µM*,u,-11%
CCOc1cc2[nH]c(=O)n(CCCN3CCN(c4ccc(OC)cc4)CC3)c(=O)c2cc1OCC,x,1%,-1%,2%,1%,9%
CC(C)OCCCN1C=C2C(=O)C(C)(OC(=O)C3CCCC3)C(=O)C=C2C=C1c1ccsc1 (centres undefined),x,x,x,x,x,1%
O=C(Nc1nc2ccccc2n1CCN1CCCCC1)c1ccc(Cl)cc1,x,x,-1%,-43%,u,17%
CCc1ccc(C2=NN(C(=O)OC)C(O)(C(F)(F)F)C2)cc1 (centres undefined),0%,x,-2%,11µM*,u,13%
CC1=C/C(=C/N(C)C)C(=O)O1,-1%,0%,0%,-1%,-5%,8%
Cc1oc2cc(OCc3cnn(-c4ccccc4)c3)ccc2c(=O)c1Oc1ccccc1F,-1%,-1%,6%,32%,-13%,u
O=C1c2ccc3c4c(ccc(c24)C(=O)N1NC(=O)C(F)(F)F)CC3,35µM*,3%[38.3 µM],3%,-22%,-10%,5%
Cc1ccccc1CNC(=O)Nc1cccs1,1%,0%,0%,0%,17%,20µM*
CCCSc1ncc(Cl)c(C(=O)N(Cc2ccc(N(C)C)cc2)C2CCS(=O)(=O)C2)n1 (centres undefined),-3%,0%,-2%,x,x,x
Cc1ccc2oc3nc(C)c(C(=O)O)cc3c(=O)c2c1,28µM*,1%,1%,-25%,u,6%
Cc1cc(C(=O)c2ccc(C(C)(C)C)cc2)c(NC(=O)CCl)s1,-3%,-2%,1%,11µM*,u,-5%
CSc1ccc(Nc2nn(-c3ccc(OC(F)(F)F)cc3)nc2C(C)=O)cc1,-30%,1%,-3%,x,x,x
Cc1ccc(C)c(Nc2nnc(-n3nc(C)cc3C)c3ccccc23)c1,-2%,-1%,0%,x,x,x
COc1cccc(N=Nc2ccc(O)c3ncccc23)c1,x,12%,x,0.32µM*,-94%,12%
Cc1ccccc1OCC(=O)NC(=S)Nc1ccc(N2CCCC2)cc1,x,2%,1%,8.9µM*,8.9µM*,2%
CCOC(=O)CSc1nnc(-c2ccco2)n1-c1ccccc1,0%,u,u,-17%,3%,35µM*
c1ccc(CN2CCC(=NNc3nc4ccccc4[nH]3)CC2)cc1,x,-2%,1%,22µM*,-25%,-6%
CSc1nc2sc3c(c2c(=S)[nH]1)CC(C)(C)OC3,x,1%,x,3.2µM*,11µM*,7%
CCCCOC(=O)c1ccc(NC(=O)c2cc(Cl)c(Cl)cc2C(=O)O)cc1,x,4%,-5%,19%,5%,2%
CC(=O)OCC1OC(c2ccccc2)C(OC(C)=O)C(OC(C)=O)C1OC(C)=O (centres undefined),1%,5%[38.3 µM],-3%,-3%,-5%,-5%
SMILES,ClpP mod,PINK1 modulator,Epigenetic reg,RORgamma inh,Gal4-VP16 FLuc,Sfp inh
Cc1ccccc1Cn1c(=O)n(Cc2ccc3c(c2)OCO3)c(=O)c2oc3ccccc3c21,-3%,-1%,-3%,x,x,x
COc1ccc(CN2CCCN(C)CC2)c(OC)c1C,x,0%,x,-3%,-3%,79µM*
Cc1cc(C(F)(F)F)nn1Cc1n[nH]c(=S)n1-c1ccc(Cl)cc1,-1%,2%,4%,u,u,7%
CCn1cc(C(=O)O)c(=O)c2cnc(N3CCN(C(=S)Nc4ccc(F)cc4)CC3)nc21,-12%,0%,-1%,24%,-9%,-13%
CCn1cc(C(=O)O)c(=O)c2cc(F)c(N3CCN(C(=S)NC(=O)c4ccc(Br)cc4)CC3)cc21,x,u,1%,0.63µM*,-3%,4%
CC1=NN(c2ccccc2)C(=O)/C1=C\c1cn(CCC#N)nc1-c1ccc(Cl)cc1,x,4%,1%,-15%,2%,-6%
Cc1ccc(Cl)cc1NC(=O)Nc1nnc(N2CCCC(C)C2)s1 (centres undefined),0%,2%,3%,x,x,x
COc1ccc(-c2n[nH]c(=S)n2-c2ccc3c(c2)OCCO3)cc1,-21%,1%,-1%,2.8µM*,u,u
CCc1ccc(-n2c(N3CCN(c4ccc(F)cc4)CC3)nc3ccccc3c2=O)cc1,u,1%,2%,x,x,x
CCCn1c2ccccc2c2cnn(CC(=O)N(CCCOC(C)C)Cc3ccco3)c(=O)c21,5%,-1%,-1%,x,x,x
COC(=O)c1ccc(NC(=O)c2ccc3c(c2)C(=O)N(Cc2cccnc2)C3=O)cc1,1%,0%,x,u,u,-8%
Cc1ccc2ccc(C(Nc3ccccc3)c3ccc(F)cc3)c(O)c2n1 (centres undefined),-1%,x,x,x,x,x
Brc1ccc(-c2nnc(-c3ccccc3Br)o2)cc1,-11%,-1%[38.3 µM],-1%,-8%,-24%,50µM*
CCn1cc(C(=O)O)c(=O)c2cc(F)c(N3CCN(C(=S)NC(=O)c4ccc(OC)cc4)CC3)cc21,4%,u,x,u,-7%,7%
COCCN=c1scc(-c2ccc3c(c2)NC(=O)CO3)n1/N=C(\C)c1ccc(O)cc1,x,u,u,u,u,89µM*
C[C@@]1(C(=O)O)NCCc2cc(O)c(O)cc21,x,x,1%,-28%,-5%,56µM*
O=C(NCc1ccccc1F)C1CCCN(C(=O)N2CCOc3ccccc32)C1 (centres undefined),-4%,0%,0%,x,x,x
Cc1ccc(NC(=S)N(CCN(C)C)C(C)c2ccco2)cc1Cl (centres undefined),1%,4%,-1%,13µM*,u,12%
CCN(Cc1ccccc1)C(=S)NC(=O)c1ccccc1Br,-3%,0%,x,0.79µM*,1.1µM*,24%
O=C1/C(=C/c2ccco2)SC(=S)N1c1cccnc1,x,-1%,11%,7%,9%,32µM*
O=C(CSc1nnnn1-c1ccc(Cl)cc1)Nc1cccnc1Cl,-3%,3%,2%,u,u,-21%
CCN1C(=O)c2cccc3c(S(=O)(=O)N(C(=O)c4cccnc4)c4ccc(OC)cc4)ccc1c23,35µM*,0%,0%,-36%,u,16%
CCC(C)COC(=O)C(C#N)c1nc2ccccc2nc1N1CCCCC1 (centres undefined),5%,14%,4%,5µM*,3%,-7%
